This is an account of results in PubChem BioAssay (Tox21).

The structures appear in SMILES notation. Inconclusive results are not listed. Activity calls are given as the source filed them. The call rests on the fitted dose curve; in most records, active means well fitted activation curve with a large enough effect in the repeat runs; inconclusive means weak or mixed curves; inactive means flat fitted curve, though single readings scatter.
On the % scale 0 is the no-effect control and ±100 the full control effect; potency means the concentration at half of the fitted maximal effect.

The target in the experiment is Nuclear receptor subfamily 1 group I member 2 (Homo sapiens) (UniProt O75469). The experiment is described as follows: Human pregnane X receptor (PXR) activation by small molecules, qHTS assay (AID 1346985). Further: nearly all actives have a fitted effect of over 40% in size. The note with it: DPX-2 HepG2 CYP3A4-luciferase, 24 h; series mostly up to 38.3 µM; activation: at the top concentration. From the text: National Center for Advancing Translational Sciences [NCATS]
NIH Chemical Genomics Center [NCGC]
U.S. Environmental Protection Agency [EPA]
National Institutes of Environmental Health Sciences [NIEHS]
National Toxicology Program [NTP]
The Pregnane X receptor (PXR), a ligand activated nuclear receptor plays a critical role in the regulation of genes involved in drug metabolism and transporters. Activation of PXR may be involved in the unwanted adverse drug-drug interactions. […] Therefore, identification of compounds with the potential for PXR activation can be of importance in improving the efficacy of drugs with less toxicity and avoiding drug-drug interactions.
DPX-2 (Puracyp, Inc.) cell lines, used for screening against human PXR activation has HepG2 cells co-transfected with a PXR response element and a luciferase construct containing CYP3A4 promoter. Increase in luciferase activity can be used to identify the compounds that activate the PXR pathway.
DPX-2 cells were dispensed at 2,000 cells per well in 5uL of assay medium into white, solid-bottom 1536-well plates using a Multidrop Combi dispenser (Thermo Scientific). The assay plates were incubated at 37C for 5hr before transferring 23nL of test compounds dissolved in DMSO and positive control via Pintool station (Wako). The assay plates were incubated at 37C for 24hr. Then 5ul One-Glo assay reagent (Promega) was added to each plate by a Flying Reagent Dispenser (FRD, Aurora Discovery) and following 30 min incubation at room temperature, luciferase activity was quantified on a ViewLux plate reader (Perkin Elmer).
On the technique in general: Quantitative high-throughput screening tests each substance at several concentrations.
In the case of `NS(=O)(=O)c1cc2c(cc1Cl)NC(C(Cl)Cl)NS2(=O)=O` (stereo unspecified), the “activation” value was 14.3% [at 17.1 µM] (inactive).

Regarding `O=C(/C=C/c1ccccc1)NCCO`, the “activation” value was 3.69% (inactive).

On to `CC(C)(CO)[C@@H](O)C(=O)NCCCO`, for which the “activation” value is 19.1% (inactive).

For the molecule `CN[C@@H]1[C@H](O)[C@H](NC)[C@H]2O[C@@]3(O)C(=O)C[C@@H](C)O[C@H]3O[C@@H]2[C@H]1O`, the “activation” value is 1.04% [at 17.1 µM] (inactive).

For the molecule `Cn1c(=O)c2c(ncn2CC2OCCO2)n(C)c1=O`, the “activation” value was -5.32% (inactive).

For the molecule `CCNC(=O)/C=C/c1cccc(Br)c1`, the “activation” value was 23.9% (inactive).

With `NC(=O)NC(=O)Cc1ccccc1`, the “activation” value was 0.572% (inactive).

As to `COc1cc2c(Nc3ccc(Br)cc3F)ncnc2cc1OCC1CCN(C)CC1`, the Potency was 14.1 µM (active).

On to `Cc1cccc(Nc2ccncc2S(=O)(=O)NC(=O)NC(C)C)c1`, for which the “activation” value was 26.9% [at 17.1 µM] (inactive).

For the molecule `CCC1Nc2cc(Cl)c(S(N)(=O)=O)cc2S(=O)(=O)N1` (stereo unspecified), the “activation” value was 16.6% (inactive).

For the molecule `O=c1cc(O)c(Cl)c[nH]1`, the “activation” value was -1.27% (inactive).

Consider `COc1ccc(/C=N/NC(=O)c2ccncc2)cc1OC`, for which the “activation” value is -6.05% (inactive).

On to `COc1cc2c3cc1Oc1cc(ccc1O)C[C@@H]1c4c(cc(OC)c(O)c4Oc4ccc(cc4)C[C@@H]3N(C)CC2)CC[N+]1(C)C`, for which the “activation” value is 4.44% (inactive).

`F[Si-2](F)(F)(F)(F)F`: the “activation” value was -3.48% (inactive).

Regarding `CC(=O)N(CC(O)CO)c1c(I)c(C(=O)NCC(O)CO)c(I)c(C(=O)NCC(O)CO)c1I` (stereo unspecified), the “activation” value is 4.37% (inactive).

For the molecule `CC(=O)Nc1ncc([N+](=O)[O-])s1`, the “activation” value is -7.59% (inactive).

For `O=c1[nH]c(=O)c2ccccc2o1`, the “activation” value is -0.342% (inactive).

Regarding `O=C(O)/C=C/c1ccccc1`, the “activation” value is 0.681% (inactive).

As to `O=C(Oc1ccccc1C(=O)O)c1ccccc1O`, the “activation” value was -13.6% (inactive).

For the molecule `NCCc1ccn[nH]1`, the “activation” value was -5.25% [at 17.1 µM] (inactive).

In the case of `Cc1oc(=O)oc1CN1CCN(c2cc3c(cc2F)c(=O)c(C(=O)O)c2n3C(C)S2)CC1` (stereo unspecified), the “activation” value is 2.14% (inactive).

As for `Cc1c(C(C)C)c(=O)n(-c2ccccc2)n1C`, the “activation” value was 23% (inactive).

As for `NC(=O)C1(N2CCCCC2)CCN(CCCC(=O)c2ccc(F)cc2)CC1`, the “activation” value was 8.56% (inactive).

Take `Nc1ccc(S(=O)(=O)Nc2ccccn2)cc1`: the “activation” value was -7.65% [at 17.1 µM] (inactive).

In the case of `CNCc1ccccc1`, the “activation” value is 1.69% (inactive).

Consider `O=C(Nc1cccc(C2=NCCN2)c1)Nc1cccc(C2=NCCN2)c1`, for which the “activation” value is -0.736% (inactive).

As for `NS(=O)(=O)c1ccc(Cl)c(S(N)(=O)=O)c1`, the “activation” value was 2.94% (inactive).

Turning to `NS(=O)(=O)c1cc2c(cc1Cl)NC(CC1CCCC1)NS2(=O)=O` (stereo unspecified), the “activation” value is -7.39% [at 17.1 µM] (inactive).

Consider `Nc1ccc(S(=O)(=O)NC(=O)c2ccccc2)cc1`, for which the “activation” value is 10.4% [at 17.1 µM] (inactive).

Consider `O=c1[nH]c(=O)c2[nH]c(=O)[nH]c2[nH]1`, for which the “activation” value was -1.14% (inactive).

On to `Nc1ccc(/C=C/c2ccc(N)cc2S(=O)(=O)O)c(S(=O)(=O)O)c1`, for which the “activation” value is -5.52% (inactive).
